Measurements published in the supplement of paper PMC8728848.
Only a selection was taken, and the strongest signals are over-represented in it overall.

Columns and labels:
Assay in all cases: glycan array binding signal (z-score within array); higher = stronger binding
Conditions in all cases: glycan notation: IUPAC condensed, linker removed
[1] = biological target: Fuc(a1-2)Gal(b1-3)GlcNAc(b1-2)Man(a1-3)[Fuc(a1-2)Gal(b1-3)GlcNAc(b1-2)Man(a1-6)]Man(b1-4)GlcNAc(b1-4)GlcNAc
Outline: (§1)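 Glycan array data came from 3228 arrays in the Consortium for Functional Glycomics database, and only arrays with an available protein sequence were kept. Glycan names were put into IUPAC-condensed notation, and columns mapping to the same glycan were averaged. The binding signal is a within-array Z-score, averaged across arrays of one protein sequence run at different concentrations or buffers and across linkers. A negative Z-score can be read as non-binding.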

[2] = biological target: Fuc(a1-2)Gal(b1-4)Glc
Outline: as §1

[3] = biological target: Fuc(a1-2)Gal(b1-4)GlcNAc
Outline: as §1

[4] = biological target: Fuc(a1-2)Gal(b1-4)GlcNAc6S
Outline: as §1

[5] = biological target: Fuc(a1-2)[Gal(a1-3)]Gal
Outline: as §1

[6] = biological target: Fuc(a1-2)[Gal(a1-3)]Gal(b1-4)Glc
Outline: as §1

[7] = biological target: Fuc(a1-2)[Gal(a1-3)]Gal(b1-4)GlcNAc(b1-2)Man(a1-3)[Fuc(a1-2)[Gal(a1-3)]Gal(b1-4)GlcNAc(b1-2)Man(a1-6)]Man(b1-4)GlcNAc(b1-4)GlcNAc
Outline: as §1

[8] = biological target: Fuc(a1-2)[GalNAc(b1-3)]Gal
Outline: as §1

[9] = biological target: Fuc(a1-3)GlcNAc
Outline: as §1

[10] = biological target: Fuc(a1-3)[Gal(b1-4)]GlcNAc
Outline: as §1

[11] = biological target: Fuc(a1-3)[GalNAc(b1-4)]GlcNAc
Outline: as §1

[12] = biological target: Fuc(b1-3)GlcNAc
Outline: as §1

[13] = biological target: Gal(a1-2)Gal
Outline: as §1

[14] = biological target: Gal(b1-3)[Fuc(a1-4)]GlcNAc(b1-2)Man(a1-3)[Gal(b1-3)[Fuc(a1-4)]GlcNAc(b1-2)Man(a1-6)]Man(b1-4)GlcNAc(b1-4)[Fuc(a1-6)]GlcNAc
Outline: as §1

[15] = biological target: Gal(b1-4)GlcNAc(b1-3)Gal(b1-4)[Fuc(a1-3)]GlcNAc(b1-3)Gal(b1-4)[Fuc(a1-3)]GlcNAc
Outline: as §1

[16] = biological target: Gal(b1-4)GlcNAc(b1-6)Gal(b1-4)GlcNAc(b1-6)GalNAc
Outline: as §1

[17] = biological target: Gal(b1-4)GlcNAc(b1-6)GalNAc
Outline: as §1

[18] = biological target: Gal(b1-4)GlcNAc(b1-6)[Gal(b1-3)]GalNAc
Outline: as §1

[19] = biological target: Gal3S(b1-3)GalNAc
Outline: as §1

[20] = biological target: Gal3S6S(b1-4)GlcNAc6S
Outline: as §1

[21] = biological target: GalNAc(b1-4)GlcNAc
Outline: as §1

[22] = biological target: Glc(a1-4)Glc
Outline: as §1

[23] = biological target: Glc(b1-4)Glc
Outline: as §1

[24] = biological target: GlcA(b1-3)Gal
Outline: as §1

[25] = biological target: GlcNAc(a1-4)Gal(b1-4)GlcNAc(b1-3)Gal(b1-4)GlcNAc
Outline: as §1

[26] = biological target: GlcNAc(b1-3)GalNAc
Outline: as §1

[27] = biological target: GlcNAc(b1-6)GalNAc
Outline: as §1

[28] = biological target: Neu5Ac(a2-3)Gal6S(b1-4)GlcNAc
Outline: as §1

[29] = biological target: Neu5Ac(a2-6)Gal(b1-4)GlcNAc
Outline: as §1

[30] = biological target: Neu5Ac(a2-8)Neu5Ac(a2-8)Neu5Ac(a2-3)Gal(b1-4)Glc
Outline: as §1

[31] = biological target: Neu5Ac9Ac(a2-3)Gal(b1-4)GlcNAc
Outline: as §1

[32] = biological target: Fuc(a1-2)[Gal(a1-4)]Gal(b1-4)GlcNAc
Outline: as §1

[33] = biological target: Fuc(a1-3)[Gal(b1-4)]GlcNAc(b1-4)Gal(b1-4)[Fuc(a1-3)]GlcNAc(b1-4)Gal(b1-4)[Fuc(a1-3)]GlcNAc
Outline: as §1

[34] = biological target: Gal(a1-3)Gal
Outline: as §1

[35] = biological target: Gal(a1-3)Gal(b1-3)GlcNAc(b1-2)Man(a1-3)[Gal(a1-3)Gal(b1-3)GlcNAc(b1-2)Man(a1-6)]Man(b1-4)GlcNAc(b1-4)GlcNAc
Outline: as §1

[36] = biological target: Gal(a1-4)Gal(b1-4)GlcNAc(b1-2)Man(a1-3)[Gal(a1-4)Gal(b1-4)GlcNAc(b1-2)Man(a1-6)]Man(b1-4)GlcNAc(b1-4)GlcNAc
Outline: as §1

[37] = biological target: Gal(b1-2)Gal
Outline: as §1

[38] = biological target: Gal(b1-3)[GlcNAc(b1-6)]GalNAc
Outline: as §1

[39] = biological target: Gal(b1-4)GlcNAc(b1-2)Man(a1-3)Man(b1-4)GlcNAc(b1-4)GlcNAc
Outline: as §1

[40] = biological target: Gal(b1-4)GlcNAc(b1-2)Man(a1-3)[Gal(b1-4)GlcNAc(b1-2)Man(a1-6)]Man(b1-4)GlcNAc(b1-4)GlcNAc
Outline: as §1

[41] = biological target: Gal(b1-4)GlcNAc(b1-2)Man(a1-3)[GlcNAc(b1-2)Man(a1-6)]Man(b1-4)GlcNAc(b1-4)GlcNAc
Outline: as §1

[42] = biological target: Gal(b1-4)GlcNAc(b1-2)Man(a1-3)[Man(a1-6)]Man(b1-4)GlcNAc(b1-4)GlcNAc
Outline: as §1

[43] = biological target: Gal(b1-4)GlcNAc(b1-3)GalNAc
Outline: as §1

[44] = biological target: Gal6S(b1-4)GlcNAc6S
Outline: as §1

[45] = biological target: GalNAc(a1-3)Gal
Outline: as §1

[46] = biological target: GlcNAc(a1-4)Gal(b1-3)GlcNAc
Outline: as §1

[47] = biological target: GlcNAc(a1-4)Gal(b1-4)GalNAc
Outline: as §1

[48] = biological target: GlcNAc(a1-4)Gal(b1-4)GlcNAc
Outline: as §1

[49] = biological target: GlcNAc(a1-6)Gal(b1-4)GlcNAc
Outline: as §1

[50] = biological target: Man(a1-3)[Man(a1-6)]Man(a1-6)[Man(a1-2)Man(a1-3)]Man(b1-4)GlcNAc(b1-4)GlcNAc
Outline: as §1

[51] = biological target: Neu5Ac(a2-3)Gal(b1-4)GlcNAc(b1-6)[Neu5Ac(a2-3)Gal(b1-3)]GalNAc
Outline: as §1

[52] = biological target: Neu5Ac(a2-3)Gal(b1-4)[Fuc(a1-3)]GlcNAc(b1-3)GalNAc
Outline: as §1

[53] = biological target: Neu5Ac(a2-3)GalNAc
Outline: as §1

[54] = biological target: Neu5Ac(a2-6)Gal(b1-4)GlcNAc(b1-3)Gal(b1-4)GlcNAc(b1-3)Gal(b1-4)GlcNAc
Outline: as §1

[55] = biological target: Neu5Ac(b1-6)GalNAc
Outline: as §1

[56] = biological target: Neu5Gc(a2-6)GalNAc
Outline: as §1

B1: DC-ASPGR (Homo sapiens), CLC10_HUMAN (protein)
chain: LDQNSKFQRDLVTLRTDFSNFTSNTVAEIQALTSQGSSLEETIASLKAEVEGFKQERQAVHSEMLLRVQQLVQDLKKLTCQVATLNNNASTEGTCCPVNWVEHQDSCYWFSHSGMSWAEAEKYCQLKNAHLVVINSREEQNFVQKYLGSAYTWMGLSDPEGAWKWVDGTDYATGFQNWKPGQPDDWQGHGLGGGEDCAHFHPDGRWNDDVCQRPYHWVCEAGLGQTSQESHVEPKSCDKTHTCPPCPAPELLGGPSVFLFPPKPKDTLMISRTPEVTCVVVDVSHEDPEVKFNWYVDGVEVHNAKTKPREEQFNSTYRVVSVLTVLHQDWLNGKEYKCKVSNKGLPSSIEKTISKAKGQPREPQVYTLPPSQEEMTKNQVSLTCLVKGFYPSDIAVEWESNGQPENNYKTTPPVLDSDGSFFLYSRLTVDKSRWQEGNVFSCSVMHEALHNHYTQK
[1]
  glycan array binding signal (z-score): -0.074
[2]
  glycan array binding signal (z-score): -0.082
[3]
  glycan array binding signal (z-score): -0.165
[4]
  glycan array binding signal (z-score): -0.177
[5]
  glycan array binding signal (z-score): -0.287
[6]
  glycan array binding signal (z-score): -0.303
[7]
  glycan array binding signal (z-score): -0.297
[8]
  glycan array binding signal (z-score): 3.91
[9]
  glycan array binding signal (z-score): -0.256
[10]
  glycan array binding signal (z-score): -0.246
[11]
  glycan array binding signal (z-score): 2.36
[12]
  glycan array binding signal (z-score): -0.235
[13]
  glycan array binding signal (z-score): -0.14
[14]
  glycan array binding signal (z-score): -0.15
[15]
  glycan array binding signal (z-score): -0.197
[16]
  glycan array binding signal (z-score): -0.298
[17]
  glycan array binding signal (z-score): 3.86
[18]
  glycan array binding signal (z-score): -0.173
[19]
  glycan array binding signal (z-score): -0.146
[20]
  glycan array binding signal (z-score): -0.248
[21]
  glycan array binding signal (z-score): 2.66
[22]
  glycan array binding signal (z-score): 5.49
[23]
  glycan array binding signal (z-score): -0.27
[24]
  glycan array binding signal (z-score): -0.276
[25]
  glycan array binding signal (z-score): -0.092
[26]
  glycan array binding signal (z-score): -0.27
[27]
  glycan array binding signal (z-score): 4.28
[28]
  glycan array binding signal (z-score): -0.179
[29]
  glycan array binding signal (z-score): -0.236
[30]
  glycan array binding signal (z-score): -0.244
[31]
  glycan array binding signal (z-score): -0.099

B2: CLEC-1 (Homo sapiens), Q9NZH3 (protein)
chain: MQAKYSSTRDMLDDDGDTTMSLHSQASATTRHPEPRRTEHRAPSSTWRPVALTLLTLCLVLLIGLAAWGLLFFQYYQLSNTGQDTISQMEERLGNTSQELQSLQVQNIKLAGSLQHVAEKLCRELYNKAGAHRCSPCTEQWKWHGDNCYQFYKDSKSWEDCKYFCLSENSTMLKINKQEDLEFAASQSYSEFFYSYWTGLLRPDSGKAWLWMDGTPFTSELFHIIIDVTSPRSRDCVAILNGMIFSKDCKELKRCVCERRAGMVKPESLHVPPETLGEGD
[1]
  glycan array binding signal (z-score): 6.09
[32]
  glycan array binding signal (z-score): -0.046
[33]
  glycan array binding signal (z-score): 0.063
[34]
  glycan array binding signal (z-score): -0.376
[35]
  glycan array binding signal (z-score): 3.16
[36]
  glycan array binding signal (z-score): 5.92
[37]
  glycan array binding signal (z-score): -0.482
[38]
  glycan array binding signal (z-score): -0.033
[39]
  glycan array binding signal (z-score): 1.79
[40]
  glycan array binding signal (z-score): 0.112
[41]
  glycan array binding signal (z-score): -0.583
[42]
  glycan array binding signal (z-score): 11
[43]
  glycan array binding signal (z-score): -0.261
[19]
  glycan array binding signal (z-score): -0.341
[20]
  glycan array binding signal (z-score): 3.17
[44]
  glycan array binding signal (z-score): 0.66
[45]
  glycan array binding signal (z-score): -0.34
[46]
  glycan array binding signal (z-score): -0.516
[47]
  glycan array binding signal (z-score): -0.035
[48]
  glycan array binding signal (z-score): 2.86
[49]
  glycan array binding signal (z-score): 2.11
[50]
  glycan array binding signal (z-score): 0.433
[51]
  glycan array binding signal (z-score): -0.142
[52]
  glycan array binding signal (z-score): 2.82
[28]
  glycan array binding signal (z-score): -0.086
[53]
  glycan array binding signal (z-score): -0.178
[54]
  glycan array binding signal (z-score): -0.43
[55]
  glycan array binding signal (z-score): -0.392
[56]
  glycan array binding signal (z-score): -0.297
